# A selection: hits, their analogues and other compounds. The true share with any hit is near 7.3%.
# Rab9 promoter act: activates the Rab9 promoter; Huh7 Rab9 promoter-luciferase reporter, luminescence, 24 h; Potency, µM (top dose mostly 9.22 µM), for the others: at the highest dose activation, negative = inhibition, actives largely listed as activators; 320,000 tested, 2.8% active; note: % of control where 0% means no effect; nearly all actives have a fitted effect of over 60% in size
#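 Huh7 cells stably carrying a Rab9 promoter-luciferase reporter, 1500 cells per well in OP-MEM I with 10% FBS, treated with compound 24 hours at 37C. Luciferase activity read by luminescence after 10 minutes with Amplite reagent.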
# Luc counter: blocks Kinase-Glo luciferase, a counter-screen artifact. Q27757. Kinase-Glo luciferase, ATP luminescence, 8 min. Potency, µM (series often up to 38.3 µM), for inactives: at the highest dose activity change, negative = inhibition, most hits filed as inhibitors. 200,000 tested, 0.28% active. AID 1379; note: % is set by controls: 0 for no effect and ±100 for the full control effect; nearly all actives have a fitted effect of over 60% in size
#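 Light output from Kinase-Glo luciferase with luciferin and 10 uM ATP in 50 mM imidazole pH 7.2, KCl, MgCl2, Tween 20, BSA; compound pin-delivered, 8-min ambient incubation, then luminescence read.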
# FLuc modulator: inhibits or activates purified firefly luciferase, miR-21 counter-screen | AID 588342 | Potency, µM (series often up to 57.5 µM), for the others: at the highest dose activity change, negative = inhibition, most hits filed as inhibitors | 360,000 tested, 6.9% active | purified FLuc, Km substrates, luminescence inhibition;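 note: plate controls were vehicle for no effect and reference inhibitor for full effect; nearly all actives have a fitted effect of over 55% in size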
# Target sequence (P08659 whole entry, looked up): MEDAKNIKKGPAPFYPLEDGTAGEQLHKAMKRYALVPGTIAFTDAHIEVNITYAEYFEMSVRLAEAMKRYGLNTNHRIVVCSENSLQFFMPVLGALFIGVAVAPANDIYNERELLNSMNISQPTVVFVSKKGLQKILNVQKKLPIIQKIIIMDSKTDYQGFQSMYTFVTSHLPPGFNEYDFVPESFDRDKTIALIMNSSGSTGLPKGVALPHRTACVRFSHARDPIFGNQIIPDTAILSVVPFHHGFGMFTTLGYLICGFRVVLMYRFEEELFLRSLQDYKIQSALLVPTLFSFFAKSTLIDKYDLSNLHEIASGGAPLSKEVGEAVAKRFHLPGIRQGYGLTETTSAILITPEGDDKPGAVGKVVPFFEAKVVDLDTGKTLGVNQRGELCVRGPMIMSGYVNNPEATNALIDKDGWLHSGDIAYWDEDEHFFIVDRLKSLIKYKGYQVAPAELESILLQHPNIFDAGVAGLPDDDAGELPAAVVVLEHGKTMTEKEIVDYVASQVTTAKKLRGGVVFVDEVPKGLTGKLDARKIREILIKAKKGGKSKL
#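 Purified P. pyralis luciferase (10nM final) with 10uM D-luciferin and 10uM ATP (Km levels) in 50mM Tris acetate pH 7.5, 10mM Mg acetate, 0.01% Tween-20, 0.05% BSA; qHTS 6-point titration, ~60 µM downward; luminescence read.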
# SMN2 splice enh: increases expression of the SMN2 splice variant | HEK293 SMN2-luciferase splicing reporter, luminescence, 30-36 h | Potency, µM (top dose mostly 46.1 µM), without a hit: at the top dose activity change, positive = activation, hits mostly activators | 210,000 tested, 2.8% active; note: % of control where 0% means no effect; nearly all actives have a fitted effect of over 55% in size
#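 HEK293 cells carry an SMN2 […]–luciferase reporter in which exon 7 inclusion puts luciferase in frame. Cells were plated 10-12 h before compound addition, then incubated 30-36 h at 37C. ONE-Glo luminescence was read; sodium butyrate at 4.5 mM final served as control.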
# NPC1 promoter act: activates the NPC1 promoter; 320,000 tested, 2.4% active; Huh7 NPC1 promoter luciferase reporter, 24 h; Potency, µM (top dose mostly 9.22 µM), for inactives: top-dose activation, actives largely listed as activators; note: % of control where 0% means no effect; nearly all actives have a fitted effect of over 60% in size
#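 Cells: Huh7 expressing luciferase under the NPC1 promoter, 1500/well. Seeded 2 h, compound added, incubated 24 h at 37 °C. Luciferase reagent, 10 min ambient, then luminescence.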
# ELG1 genotox: genotoxicity induction in ELG1-luciferase HEK293T cells | HEK293T ELG1-luciferase reporter, luminescence, 16 h | Potency, µM (series often up to 46 µM), inactives show at the top dose activity change, positive = activation, most hits filed as activators | 330,000 tested, 1.3% active | AID 504466; note: % of control where 0% means no effect; nearly all actives have a fitted effect of over 60% in size
#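 After overnight (16 hr) compound treatment at 37 °C, ELG1-luciferase HEK293T cells were lysed with ONE-Glo; luminescence quantified 30 min later at room temperature.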
# Active calls of the source: *; ? = inconclusive; . = no result given; [ ] = dose if it differs, or a comment. Calls come from the whole dose curve; as a rule, active = well fitted curve in the direction sought with a large enough effect; inconclusive = small, poorly fitted or top-dose-only effect, or another doubt; inactive = no such curve, though single readings can be large; an effect the other way counts as inactive or inconclusive. Potency is the fitted concentration of half-maximal effect.
SMILES,Rab9 promoter act,Luc counter,FLuc modulator,SMN2 splice enh,NPC1 promoter act,ELG1 genotox
CC(C)CN1CC[C@@]2(CCCN(C(=O)c3ccco3)C2)C1,.,-1%,.,-9%,.,.
CCCC(=O)Nc1ccc2c(c1)nc1n2CCN(C2CCCCC2)C1,0%,0%,-16%,4%,1%,-3%
CC1CCOC(c2coc3ccccc3c2=O)O1 (centres undefined),?,?,13µM*,10µM*,?,?
CCOC(=O)c1cccc(NC(=O)CSc2cc(=O)n(C)c3ccccc23)c1,.,.,-13%,-6%,.,.
CCN(CC)C(=O)CSc1nc2c(c(=O)n(C)c(=O)n2C)n1Cc1ccccc1,.,.,6%,-2%,.,.
O=C(NCCC1=CCCCC1)c1ccc(Br)o1,25%,0%,?,29%,26%,16µM*
S=c1[nH]c2cc(-c3ccccc3)ccc2o1,16%,.,21µM*,.,5%,4%
Cc1ccc(/C=C2\SC(=S)N(CCC(=O)NCCCN3CCOCC3)C2=O)cc1,-2%,.,?,.,-2%,-8%
CCOC(=O)c1cnc2nc(NCc3ccc(OCc4ccccc4)cc3)[nH]n2c1=O,2%,15%,11µM*,19%,2%,-3%
O=C(CCN1C(=O)S/C(=C\c2ccc(F)cc2)C1=O)Nc1ccc(C(=O)O)c(O)c1,13%,.,2.1µM*,.,?,8%
CCc1ccccc1O,.,.,.,-7%,.,.
COc1ccccc1NC(=O)Cn1c(=O)n(-c2cccc(C)c2)c(=O)c2c1c1cc(C)ccc1n2C,.,.,4%,.,.,.
CC(C)(C)Cc1nc(-c2ccccn2)no1,?,0%,?,?,?,18µM*
O=C(COC(=O)c1cnccn1)c1ccc(C2CCCCC2)cc1,2%,.,2.4µM*,.,-1%,0%
COc1ccc2nc(-c3ccccn3)[nH]c2c1,2µM*,.,6.7µM*,.,1.3µM*,5.2µM*
Cn1c(=O)n(C)c2cc(N3CCOCC3)c(NC(=O)c3ccc(Cl)cc3)cc21,.,.,-1%,-3%,.,.
O=C(Nc1ccc(Cl)cc1)N1CCc2ccccc2C1,3%,-2%,?,.,-1%,-4%
COC(=O)N/N=C/c1ccc(OCCSc2ccc(Cl)cc2)c(OC)c1,-5%,2%,-1%,6%,-4%,2%
CC(=O)OC/C=C(C)/C=C/C=C(C)/C=C/C1=C(C)CCCC1(C)C,.,2%[39.9 µM],.,-1%,.,.
COc1ccc(Cl)cc1NC(=O)CN(C)S(=O)(=O)c1ccc2c(c1)CCCN2C(C)=O,.,.,1%,.,.,.
O=c1[nH]c2ccccc2nc1-c1ccc(Cl)cc1,2.8µM*,.,?,.,?,?
O=C(N/N=C/C1CC=CCC1)c1ccccc1O (centres undefined),-3%,-10%,15µM*,-7%,1%,10%
COc1ccc(Cl)cc1NC(=O)CSc1nc(-c2ccccc2)c2ccccc2n1,.,.,4%,6%,.,.
CCOc1ccc(/C=C2\SC(=S)N(CCCC(=O)NCCCN3CCOCC3)C2=O)cc1,-37%,.,9.5µM*,.,-34%,-16%
COc1cccc(NC(=O)CCC(=O)Nc2ccc3nc(N4CCOCC4)cc(C)c3c2)c1,2.5µM*,.,6µM*,.,?,13%
SMILES,Rab9 promoter act,Luc counter,FLuc modulator,SMN2 splice enh,NPC1 promoter act,ELG1 genotox
Cn1c(C(=O)Nc2ccc3c(c2)OCCO3)cc2sccc21,1.1µM*,-15%,1.1µM*,7.1µM*,1.3µM*,2.1µM*
CSc1cccc(NC(=O)c2[nH]c(C)c(C(C)=O)c2C)c1,?,.,17µM*,.,?,23µM*
CNc1ccc(/C=C2\COc3ccccc3C2=O)cc1[N+](=O)[O-],?,-3%,1.9µM*,10%,25%,4%
Cc1ccc(NC(=O)CN2C=NS(=O)(=O)c3ccccc32)cc1,.,.,-1%,.,.,.
COc1ccc(OC)c(S(=O)(=O)NCCc2csc3nc(-c4ccccc4)nn23)c1,.,.,1%,.,.,.
CC(C)Cc1ccc(S(=O)(=O)Nc2cc3c(cc2N2CCOCC2)n(C)c(=O)c(=O)n3C)cc1,.,.,1%,.,.,.
Cc1cc(C(=O)CN2C(=O)NC3(CCCc4sccc43)C2=O)c(C)n1-c1ccccc1 (centres undefined),12%,-1%,17µM*,10%,9%,-1%
COc1ccc(C2=NC(c3ccccc3)=Nc3ccc(C)cc3N2)cc1,.,.,?,12%,.,.
Nc1ccc2nc(-c3ccc(N)c(Cl)c3)[nH]c2c1,2.8µM*,-22%,6µM*,?,?,?
Fc1cc(F)cc(NC(=S)N2CCC(c3ccccc3)C2)c1 (centres undefined),3.5µM*,-2%,?,13µM*,?,?
COc1cccc2c1cc1c(=O)n(CC(=O)N3CCN(c4ccccc4F)CC3)nc(C)n12,.,.,3%,-1%,.,.
Oc1oc(-c2ccccc2)nc1/C=N/c1ccccn1,-9%,-2%,-1%,.,-6%,-6%
Cc1ccc2nc(-c3cccc(N)c3)oc2c1,3.5µM*,-26%,0.21µM*,?,0.89µM*,1.6µM*
CCOC(=O)C1CCN(C(=O)CNC(=O)c2nn(-c3ccc(OC)c(Cl)c3)c(=O)c3ccccc23)CC1,21%,.,2.7µM*,.,24%,1%
O=C(NCC1CCCO1)c1csc(Nc2cccc3ccccc23)n1 (centres undefined),-28%,13µM*,21µM*,.,-30%,?
COc1ccccc1N1CCN(C(=O)c2ccc3c(c2)N(Cc2cc(C)ccc2C)C(=O)c2ccccc2S3(=O)=O)CC1,.,.,-1%,-11%,.,.
COc1cc(/C=N/N=C2/C(=O)Nc3ccccc32)cc(OC)c1O,-1%,-15%,17µM*,20%,-1%,2%
COc1cc(OC)c(NC2(c3ccccc3)C(=O)c3ccccc3C2=O)cc1Cl,.,.,0%,.,.,.
NNC(=O)c1ccc2nc(-c3ccc(Br)cc3)cn2c1,0.5µM*,-2%,9.5µM*,11µM*,0.4µM*,?
CCCOc1cccc(C(=O)NC(=S)Nc2ccccc2)c1,?,1%,8.5µM*,13µM*,?,?
CC1CCN(CCCn2c(=S)[nH]c3c(sc4ccccc43)c2=O)CC1,18%,2%,15µM*,28%,2%,-1%
O=C1OC(c2ccc3c(c2)OCO3)N(C(=O)c2ccc(Cl)c(Cl)c2)c2ccccc21 (centres undefined),3.2µM*,-5%,-1%,13µM*,?,?
CCC(C)NS(=O)(=O)c1ccc(OCC(=O)Nc2ccc3c(c2)OCCO3)cc1 (centres undefined),0%,-2%,1%,-10%,-1%,-1%
CCOc1ccc(CCNC(=O)Cc2ccc(NC(=O)N3CCSc4ncccc43)cc2)cc1,.,.,2%,.,.,.

# Source: PubChem (National Center for Advancing Translational Sciences (NCATS))
